According to PubChem BioAssay AID743126 (The Scripps Research Institute Molecular Screening Center, 2013):
Among all 370,000 compounds or so, about 2,100 (0.57%) were called active.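 How the source made its calls: active means inhibition above mean plus 3 SD of compounds lying within the high and low control bounds (cut at about 19% in these data); inactive means the rest.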 This excerpt belongs to a sample that is enriched for actives.

What follows are compounds tested against Group 3 secretory phospholipase A2 (Homo sapiens) (UniProt Q9NZ20) (assay: HGIII-sPLA2 enzyme inhibition – biochemical, QFRET, BODIPY PC-A2 liposome substrate, primary screen (AID 743126;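 further: 0% = median of test compound wells and 100% = no enzyme DMSO wells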)). Details: QFRET BODIPY PC-A2 liposome hydrolysis, fluorescence; at 12.2 µM; stronger effect = higher value.
Sequence of Group 3 secretory phospholipase A2 (Homo sapiens) (Q9NZ20 whole entry, looked up): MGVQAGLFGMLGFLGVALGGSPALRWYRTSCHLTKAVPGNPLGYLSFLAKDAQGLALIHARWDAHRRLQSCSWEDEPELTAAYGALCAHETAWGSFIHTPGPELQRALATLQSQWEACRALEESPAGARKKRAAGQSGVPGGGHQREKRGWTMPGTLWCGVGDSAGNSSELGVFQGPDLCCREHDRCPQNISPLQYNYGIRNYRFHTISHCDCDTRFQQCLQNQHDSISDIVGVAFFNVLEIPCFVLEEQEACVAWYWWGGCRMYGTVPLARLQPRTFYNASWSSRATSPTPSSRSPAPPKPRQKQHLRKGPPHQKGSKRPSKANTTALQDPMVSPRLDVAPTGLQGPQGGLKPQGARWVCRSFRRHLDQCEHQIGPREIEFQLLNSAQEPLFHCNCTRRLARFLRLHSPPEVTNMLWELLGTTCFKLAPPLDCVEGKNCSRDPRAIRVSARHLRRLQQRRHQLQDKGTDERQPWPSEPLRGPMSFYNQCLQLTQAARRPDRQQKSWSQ

inhibition, inactive:
CCCCCOC(=O)c1ccc(N2C(=O)C3C4C=CC(C4)C3C2=O)cc1 (stereo unspecified) -15.1%
CC(C)CNC(=S)NNC(=O)c1nn(C)cc1Cl 17.9%
O=C(CC(=O)N/N=C\c1cccc(Cl)c1Cl)NCc1ccccc1 -20.8%
COc1ccc(/C=C(/NC(=O)c2ccco2)C(=O)Nc2ccc(C(C)=O)cc2)cc1 10.6%
O=C(Nc1cccc(Cl)c1)OC1CC2CC1[C@H]1CCCCN1[C@H]2Cc1ccccc1 (stereo partly specified) -3.5%
Cc1ccccc1NC(=O)COC(=O)c1ccc(Sc2ncn[nH]2)c([N+](=O)[O-])c1 -13.9%
COc1ccc(Cl)cc1C(=O)NNC(=S)NC(=O)/C=C/c1ccco1 2.13%
Cc1ccccc1CN1CCCCC(NC(=O)c2cccc(C#N)c2)C1=O (stereo unspecified) 14%
C=CCN1C(=O)[C@@H](CC(=O)NCCCCc2ccccc2)[C@]2(C(=O)OCC)CCCCC/C=C/12 -9.75%
O=C(OC12CCCN(C1)/C(=C/c1ccccc1)C2)c1ccco1 (stereo unspecified) 4.15%
N#Cc1ccccc1NC(=O)COc1c(Br)cc(Br)c2cccnc12 5.73%
CCOC(=O)c1cccc(NC(=O)CN(C)S(=O)(=O)c2ccc(-c3cocn3)s2)c1 -2.93%
O=C1CC(c2ccc3c(c2)OCO3)N=C2N(CC3CC3)C/C(=C/c3ccccc3)N12 (stereo unspecified) -10.4%
COC(=O)c1cc(S(=O)(=O)N2CCN(c3ccccc3C)CC2)cn1C 1.56%
CCCC[C@H](C(=O)N(CC)c1ccccc1)[C@@H](O)c1ccc2ccccc2c1 -3.7%
CC(=O)Nc1ccc(Oc2ccc3c(c2)C(=O)NC3=O)cc1 1.41%
O=C(NC1CCCC1)C1CSCCS(=O)(=O)N1Cc1ccccc1 (stereo unspecified) 2.48%
CCOC(=O)[C@]12CCCCC/C=C\1N(Cc1ccc(OC)cc1)C(=O)[C@H]2CC(=O)NCc1ccc(C)o1 -4.43%
Cc1ccc(-n2c(SCC(=O)Nc3ccc(S(=O)(=O)Nc4nccs4)cc3)nnc2-c2cccnc2)cc1 -21.7%
CCn1c(SCC(=O)Nc2ccccc2F)nc2c(c1=O)SC(C)C2 (stereo unspecified) 0.02%
O=C(CSc1nc2sc3c(c2c(=O)n1-c1ccccc1)CCCC3)NN=Cc1ccc(OCc2ccccc2)cc1 -1.3%
C#CCCN([C@H](C(=O)OC)C(C)C)S(=O)(=O)c1ccc(F)cc1Br 3.19%
COc1ccccc1C(=O)NC1CCCCN(C(C)C)C1=O (stereo unspecified) 12.1%
O=C(NC1CCCCN(Cc2cccc(C(F)(F)F)c2)C1=O)c1ccccc1I (stereo unspecified) -1.99%
CCSc1nnc(SCC(=O)NNC(=O)c2ccccc2F)s1 4.1%
Cc1nc(CNc2ncnc3ccc(-c4ccc5c(c4)OCO5)cc23)cs1 -8.39%
CCCCNC(=O)C[C@H]1C(=O)N(Cc2ccc(OC)cc2)C2=CCCC[C@@]21C(=O)OCC 12.9%
COc1cccc(Nc2nnc(SCC(=O)N3CC(C)OC(C)C3)s2)c1 (stereo unspecified) 13.8%
C[C@H]1CCC/C=C/C(=O)c2c(O)cc(O)cc2CC(=O)O1 4.76%
Cc1ccc(S(=O)(=O)N2CCOCC2)cc1C(=O)Nc1ccccc1N1CCCC1 1.07%
O=S(=O)(NC1CC2CCC1C2)c1ccc(Cl)cc1 (stereo unspecified) -4.6%
O=[N+]([O-])c1ccccc1S(=O)(=O)Nc1cccc2cccnc12 6.98%
CCCCCOc1ccc(CSC2=NCCN2)cc1[N+](=O)[O-] -1.57%
CC[C@]1(O)CC2CN(CCc3c([nH]c4ccccc34)[C@@](C(=O)OC)(c3cc4c(cc3OC)N(C=O)[C@H]3[C@@](O)(C(=O)OC)[C@H](OC(C)=O)[C@]5(CC)C=CCN6CC[C@]43[C@@H]65)C2)C1 (stereo partly specified) 13.5%
CC(C)CNS(=O)(=O)CC1NCCc2ccccc21 (stereo unspecified) 3.21%
CCC(=O)c1c(CC)c2n3c1=CC[C@H]3CC(Br)C=2 (stereo partly specified) 1.91%
O=C(NCc1cccs1)C1CCCN(S(=O)(=O)c2ccc([N+](=O)[O-])cc2)C1 (stereo unspecified) 2.84%
CCC(=O)OCCCN1C(=O)CCC12CCC(c1ccccc1)CC2 (stereo unspecified) -0.68%
COc1ccccc1-c1cnn2c(N3CCOCC3)cc(C)nc12 17.5%
CC(=O)N1CCCN(C2=Nc3ccccc3Sc3ccccc32)CC1 -5.38%
CC(C)=C1C2CCC1C1C(=O)N(NC(=O)c3ccco3)C(=O)C21 (stereo unspecified) 0.15%
Cc1ccc(-n2c(SCC(=O)Nc3cccc4ccccc34)nnc2-c2ccccn2)cc1 -5.54%
Nc1[nH]c(C(=O)c2ccc(Br)cc2)c(-c2ccc3c(c2)OCO3)c1C(=O)NCCc1c[nH]c2ccccc12 -43.9%
COC(=O)c1ccc(NC(=S)Nc2cccc(C)n2)cc1 7.29%

inhibition, active:
O=C(NNc1ccccn1)c1ccc(Cl)nc1 21.1%
COc1ccccc1OCCn1c(SCC(N)=O)nc2ccccc21 22.2%
COc1ccc(C(=O)Nc2sc(C)c(C)c2CN2CCOCC2)cc1 21.9%
Cc1ccc(NC(=S)NNC(=O)CSc2nnc(SCc3ccccc3Cl)s2)cc1 19.7%
COc1ccccc1OCC(=O)OCn1c(SC)nnc(C)c1=O 21.3%
NC(c1csc(NC(=O)Nc2ccccc2Oc2ccccc2)n1)c1ccccc1Cl (stereo unspecified) 24.4%
COc1ccc(Cl)cc1C(=O)NNC(=S)NC1CCCC1 26.5%
CC(C)c1cc(C(=O)N/N=C/c2ccoc2)c(O)c(C(C)C)c1 22.1%
Cc1ccc2sc(NNC(=O)c3ccc4c(c3)OCCO4)nc2c1C 39.7%
CSc1ccc(NC(=O)/C=C/C(=O)O)cc1 22.1%
Brc1ccccc1C1Nc2cccc3cccc(c23)N1 27.1%
Cc1cccc(-n2cnc(C(=O)NNC(=S)Nc3ccccc3)c2)n1 38.5%
